For 17 compounds, Potency and outcome results are on record in PubChem BioAssay (Tox21).

Structures are written as SMILES. Several values for one entry are separate records, joined by “and”; a condition that tells them apart may be missing. Equal values may be shown once. Results filed as inconclusive are left out. A structure can be active in one record and inactive in another. Activity calls are given as the source filed them. Unless noted, calls come from the whole dose curve; as a rule, active = well fitted curve in the direction sought with a large enough effect in the repeat runs; inconclusive = weak or mixed curves; inactive = no such curve, though single readings can be large; an effect the other way counts as inactive or inconclusive.

The nature of assay [1]: qHTS assay to identify small molecule agonists of the vitamin D receptor (VDR) signaling pathway - cell viability counter screen (AID 743224). Note: nearly all actives have a fitted effect of over 50% in size. Note: potency is the fitted concentration of half-maximal effect. In a few lines: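 In parallel with the bla FRET readout, cytotoxicity toward VDR-bla cells after 16 h compound exposure was assessed by CellTiter-Glo, with luminescence recorded after a 30 min room-temperature incubation.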
Assay [2] can be described thus: qHTS assay to identify small molecule antagonists of the vitamin D receptor (VDR) signaling pathway - cell viability counter screen (AID 743225). Note: nearly all actives have a fitted effect of over 50% in size. In a few lines: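 Same-well multiplex: following 16 h treatment of HEK 293T cells carrying a UAS-driven beta-lactamase reporter with compound and agonist (3 nM final), and a 2 h FRET substrate step, CellTiter-Glo was added and luminescence read after 30 min.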
On the technique in general: In qHTS, concentration-response curves come from the screen itself.

Assay [3] in a line: qHTS assay to identify small molecule agonists of the NFkB signaling pathway (AID 1159509; active = well fitted curve in the direction sought with a large enough effect in the signal ratio in the repeat runs, not every such curve was filed as active; the % refers to the signal ratio; note: series mostly up to about 61 µM). In a few lines: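 Agonist activity was read as beta-lactamase-driven FRET change (460 and 530 nm emission, 405 nm excitation) following 1.5 hr substrate loading at room temperature. Beforehand, ME-180 NFkB-bla reporter cells were treated with compounds for 5 hr at 37 C.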
Assay [4] is described as follows: qHTS assay to identify small molecule agonists of the NFkB signaling pathway - cell viability counter screen (AID 1159515; calls by dose curve; note: nearly all actives have a fitted effect of over 55% in size; note: potency is the fitted concentration of half-maximal effect). In a few lines: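 Plate 2,000 NFkB-bla ME-180 cells/well; incubate overnight. Add compounds, 5 hr at 37 C. Add FRET substrate, 1.5 hr RT. Add CellTiter-Glo, 30 min RT; read luminescence.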
Assay [5] in a line: qHTS assay to identify small molecule agonists of the endoplasmic reticulum stress response signaling pathway (AID 1159516; active = well fitted activation curve with a large enough effect in the signal ratio in the repeat runs, not every such curve was filed as active; the % refers to the signal ratio). Summed up: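 Beta-lactamase expression from the ER stress response element in HeLa reporter cells is quantified with the LiveBLAzer B/G FRET substrate, read at 405 nm excitation after 2 hr at room temperature, following 5 hr compound treatment at 37 C.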

The target of assay [6] is Nuclear receptor ROR-gamma (Homo sapiens) (UniProt P51449). Kind of assay: qHTS assay to identify small molecule antagonists of the retinoid-related orphan receptor gamma (ROR-gamma) signaling pathway (AID 1159521; note: nearly all actives have a fitted effect of over 50% in size; note: potency is the fitted concentration of half-maximal effect). Summed up:
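Inducible-expression reporter assay: doxycycline (1 uM final) switched on RORγ in CHO cells bearing a ROR response element-luciferase construct, with test compounds present from 2 h beforehand. Decreased luminescence after 16 h defined antagonist activity.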

The nature of assay [7]: qHTS assay to identify small molecule agonists of the AP-1 signaling pathway - cell viability counter screen (AID 1159525; calls by dose curve; note: nearly all actives have a fitted effect of over 55% in size). Summed up: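 Intracellular ATP by Cell Titer Glo luminescence (30 min, RT) in the same ME-180 AP-1-bla wells after the 5 h compound exposure at 37 °C. Normalised to tetra n-octyl ammonium bromide and DMSO controls.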
The nature of assay [8]: qHTS assay to identify small molecule agonists of the AP-1 signaling pathway (AID 1159526; calls by dose curve).
Assay [9] has as its target Retinoic acid receptor RXR-alpha (Homo sapiens) (UniProt P19793). As to the kind of experiment: qHTS assay to identify small molecule agonists of the RXR signaling pathway (AID 1159527; calls by dose curve; note: nearly all actives have a fitted effect of over 35% in size). Summed up:
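Compounds in DMSO were added to RXR-alpha-UAS-bla HEK 293T cells kept in 2% charcoal-stripped serum, and incubated 16 hr at 37 C with 5% CO2. Reporter signal came from a 2 hr B/G FRET substrate step.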

Assay [10] is described as follows: qHTS assay to identify small molecule agonists of the RXR signaling pathway - cell viability counter screen (AID 1159529). Note: nearly all actives have a fitted effect of over 50% in size. Note: potency is the fitted concentration of half-maximal effect. Summed up:
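Counter screen: CellTiter-Glo luminescence. Cells: RXR-alpha-UAS-bla HEK 293T. Medium: 2% charcoal-stripped FBS. Treatment: 16 h, 37 C. Reagent incubation: 30 min, RT.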

Assay [11] can be described thus: qHTS assay to identify small molecule antagonists of the retinoid acid receptor (RAR) signaling pathway - cell viability counter screen (AID 1159551). Note: nearly all actives have a fitted effect of over 35% in size. Note: potency is the fitted concentration of half-maximal effect. In a few lines:
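Viability of C3RL4 cells is quantified from ATP by luminescence after 6 h treatment at 37 C with compounds and 1 uM retinol.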

Assay [12] in a line: qHTS assay to identify small molecule antagonists of the retinoic acid receptor (RAR) signaling pathway (AID 1159552; note: nearly all actives have a fitted effect of over 50% in size; note: potency is the fitted concentration of half-maximal effect). In a few lines:
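Antagonism of retinol-induced RARE reporter activity was measured in C3RL4 cells. Exposure to compounds and 1 uM final retinol lasted 6 hr at 37 C, with luminescence as endpoint.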

The nature of assay [13]: qHTS assay to identify small molecule agonists of the retinoic acid receptor (RAR) signaling pathway (AID 1159553). Summed up:
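Compounds dissolved in DMSO were pinned onto C3RL4 cells seeded the previous day, and plates were held 6 hr at 37 C. RARE-driven luciferase output was then read by luminescence.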

The nature of assay [14]: qHTS assay to identify small molecule antagonists of the retinoid-related orphan receptor gamma (ROR-gamma) signaling pathway - cell viability counter screen (AID 1159520). Note: nearly all actives have a fitted effect of over 50% in size. Note: potency is the fitted concentration of half-maximal effect. In a few lines:
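Cytotoxicity was read from cellular ATP (CellTiter-Glo luminescence) after 16 hr at 37 C with 1 uM doxycycline induction. The inducer was added 2 hr after compound transfer to Tet-on ROR gamma CHO cells.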

Assay [15] is described as follows: qHTS assay to identify small molecule agonists of the endoplasmic reticulum stress response signaling pathway - cell viability counter screen (AID 1159517; calls by dose curve). In a few lines:
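ESRE-bla HeLa cells (1,500/well) were plated overnight at 37 C and exposed to compounds for 5 hr. After the 2 hr beta-lactamase substrate read, CellTiter-Glo went into the same wells, and luminescence was read after 30 min at room temperature.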

A short description of assay [16]: qHTS assay to identify small molecule antagonists of the estrogen related receptor (ERR) signaling pathway - cell viability counter screen (AID 1224818). Note: series mostly up to about 46 µM. In a few lines: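 Cytotoxicity check run alongside the ERR antagonist screen: cells exposed to test compounds 17.5 h at 37 C, viability taken as CellTiter-Fluor fluorescence intensity.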
The nature of assay [17]: qHTS assay to identify small molecule antagonists of the estrogen related receptor (ERR) signaling pathway (AID 1224819). Summed up: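 ERR reporter cells were plated at 2,000 cells/well and left 6 h at 37 C/5% CO2 before pin-tool transfer of compounds in DMSO. After 18 h at 37 C, One-Glo was added and luminescence was read 30 min later at room temperature.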
A short description of assay [18]: qHTS assay to identify small molecule agonists of the estrogen related receptor (ERR) signaling pathway (AID 1224820). In a few lines:
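After 6 h plating (2,000 cells/well) and 18 h compound treatment at 37 C, ERR cells were lysed with One-Glo and luminescence read after 30 min at room temperature.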

Assay [19] is described as follows: qHTS assay to identify small molecule antagonists of the estrogen related receptor signaling pathway with the pleiotropic PPARgamma coactivator (PGC) cell viability counter screen (AID 1224822;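 note: series mostly up to about 46 µM; viability read after 17.5 h compound exposure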). In a few lines: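 Viable cell signal (CellTiter-Fluor, 30 min, 37 C/5% CO2) was measured in PGC/ERR cells after a 17.5 h compound incubation.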

Chain of Retinoic acid receptor RXR-alpha (Homo sapiens) (P19793 whole entry, looked up): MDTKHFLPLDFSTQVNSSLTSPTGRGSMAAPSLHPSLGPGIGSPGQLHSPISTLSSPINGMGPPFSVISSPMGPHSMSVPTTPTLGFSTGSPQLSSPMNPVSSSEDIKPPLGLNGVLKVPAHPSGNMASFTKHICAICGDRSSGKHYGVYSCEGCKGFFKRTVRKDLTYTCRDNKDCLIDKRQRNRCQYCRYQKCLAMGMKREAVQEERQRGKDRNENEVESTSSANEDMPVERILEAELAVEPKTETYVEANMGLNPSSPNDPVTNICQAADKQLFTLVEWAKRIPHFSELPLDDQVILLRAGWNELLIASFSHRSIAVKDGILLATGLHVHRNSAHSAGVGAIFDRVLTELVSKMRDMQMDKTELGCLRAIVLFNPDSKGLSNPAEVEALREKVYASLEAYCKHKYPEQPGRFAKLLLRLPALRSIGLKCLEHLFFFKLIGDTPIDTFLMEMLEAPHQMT

As to `ClCc1ccccc1`, the Potency entry in [1], in assay [2], in assay [4], in assay [6], in [7] and in assay [9] was “inactive” in each case. Also, the Potency entry in assay [10], in assay [11], in assay [12] and in assay [13] was “inactive” in each case. Also, the outcome in assay [3], in [5] and in assay [8] was inactive.

`Nc1ccc([N+](=O)[O-])cc1[N+](=O)[O-]`: the Potency entry in assay [1], in assay [2], in [4], in assay [7], in assay [9] and in assay [10] was “inactive” in each case. Further, the Potency entry in assay [11] is “inactive”. The call in assay [3], in [5] and in assay [8] was inactive.

On to `CC(c1ccc(O)cc1)(c1ccc(O)cc1)c1ccc(O)cc1`, for which the Potency entry in assay [2], in assay [4], in [14], in [9], in assay [11] and in [13] was “inactive” throughout. Also, the result in [3] and in assay [5] was inactive.

As for `CC(C)N(CCC(C(N)=O)(c1ccccc1)c1ccccn1)C(C)C` (centres undefined), the Potency result in assay [1], in assay [2], in [4], in [15], in assay [6] and in [7] was “inactive” in each case. Moreover, the Potency entry in assay [10], in assay [11], in assay [13] and in [19] was “inactive” each time. Also, the compound was called inactive in [3], in assay [8], in assay [16], in assay [17] and in [18].

On to `COC(N)=O`, for which the Potency entry in assay [1], in assay [2], in assay [4], in [15], in [6] and in assay [7] was “inactive” throughout. Further, the Potency result in [9], in [10], in assay [11], in [12] and in assay [13] was “inactive” throughout. In addition, the outcome in assay [3] and in assay [8] was inactive.

Regarding `O=S(=O)(Cl)c1ccccc1`, the Potency entry in assay [1], in assay [2], in assay [4], in assay [14], in assay [7] and in [9] was “inactive” each time. Further, the Potency entry in assay [10], in [11], in [12] and in assay [13] was “inactive” throughout. Also, the outcome in [3] and in [8] was inactive.

As to `CN1C(=O)NC(=O)C(C)(C2=CCCCC2)C1=O` (centres undefined), the Potency result in [1], in assay [2], in assay [4], in [15], in assay [6] and in assay [7] was “inactive” throughout. The Potency result in [9], in [10], in [11], in assay [12] and in assay [13] was “inactive” in each case. Besides, the compound was classed as inactive in assay [3] and in assay [8].

`CCOP(=S)(OCC)Oc1nc(Cl)c(Cl)cc1Cl`: the Potency entry in assay [1], in assay [2], in [4], in assay [15], in assay [14] and in assay [7] was “inactive” throughout. Moreover, in assay [3], the outcome was inactive. Moreover, the Potency in assay [6] was 27.4 µM (active) and inactive; in [10], 21.9 µM (active) and 49 µM (active); in assay [11], 61.3 µM (active) and inactive.

Regarding `CCC(C)(NC(=O)c1cc(Cl)c(C)c(Cl)c1)C(=O)CCl` (centres undefined), the Potency is 55.3 µM (active) in [1], 21.8 µM (active) in assay [14], 6.15 µM (active) in assay [6] and 4.89 µM (active) in assay [12]. The outcome in [3] was inactive. The Potency entry in [4] is “inactive”.

Turning to `Clc1cc(C(Cl)(Cl)Cl)cnc1Cl`, the Potency result in assay [1], in assay [2], in assay [4], in assay [14], in [6] and in [7] was “inactive” throughout. For the same compound, the Potency entry in assay [9], in assay [10], in assay [11] and in [12] was “inactive” in each case. The compound was classed as inactive in [3] and in [8].

For `COc1cc(CC(C)N)cc2c1OCO2` (centres undefined), the Potency result in assay [1], in assay [2], in [4], in assay [14], in [6] and in assay [7] was “inactive” each time. For the same compound, the Potency result in assay [9], in [10], in [11], in assay [12] and in [13] was “inactive” each time. Moreover, the compound was classed as inactive in [3] and in assay [8].

On to `OC(c1ccc(Cl)cc1)(c1ccc(Cl)cc1)c1cccnc1`, for which the compound was called inactive in assay [3]. Besides, the Potency entry in assay [4], in assay [15], in assay [14], in [7], in assay [10] and in [11] was “inactive” throughout. Further, the Potency entry in assay [12] and in assay [13] was “inactive” throughout. Moreover, in assay [6], the Potency is 54.5 µM (active).

Take `O=S1(=O)OC(c2cc(Br)c(O)c(Br)c2)(c2cc(Br)c(O)c(Br)c2)c2ccccc21`: the Potency result in assay [2], in assay [7] and in assay [10] was “inactive” each time. In addition, the compound was called inactive in [3] and in [8]. The Potency in assay [4] is 40 µM (active); in assay [14] it was 7.91 µM (active); in [6] it was 5.6 µM (active); in assay [11], 19.9 µM (active); in assay [12], 25 µM (active).

For `CCOP(=S)(OCC)Oc1cc(Cl)c(Br)cc1Cl`, the Potency entry in [2], in assay [4], in assay [14], in [6], in assay [7] and in assay [11] was “inactive” in each case. Further, the Potency result in [13] was “inactive”. Also, in assay [3], the result was inactive.

On to `O=C1C(=O)c2cccc3cccc1c23`, for which the Potency entry in assay [2], in [4], in [15], in assay [7], in assay [10] and in assay [11] was “inactive” in each case. In addition, the outcome in [3] was inactive.

On to `CNP(=O)(OC)Oc1ccc(C(C)(C)C)cc1Cl` (centres undefined), for which the Potency entry in assay [1], in assay [2], in assay [4], in assay [15], in assay [14] and in assay [7] was “inactive” in each case. In addition, the Potency entry in assay [11], in [12] and in assay [13] was “inactive” each time. Besides, the call in [3] and in assay [8] was inactive.

Take `CS/C(C)=N/OC(=O)N(C)SN(C)C(=O)O/N=C(\C)SC`: the Potency entry in [1], in assay [2], in [4] and in [7] was “inactive” in each case. Besides, the call in assay [3] was inactive. Moreover, the Potency in assay [14] was 43.3 µM (active); in assay [6], 38.6 µM (active); in assay [10], 49 µM (active).
